Read-out in experiment [1]: Cyclin Dependent Kinase Inhibitor 1A (CDKN1A), CDKN1A (gene 1026)
Nature of the experiment: LTEA_HepaRG_CDKN1A: Life Technologies and Expression Analysis (LTEA) Assay for Cyclin Dependent Kinase Inhibitor 1A (CDKN1A) using HepaRG (AID 2283450). The settings on record: mRNA level, 48 h; actives raise or lower the signal. Summed up: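 HepaRG, 48 h dosing, 8-pt half-log series from 100 uM top, 0.5% DMSO vehicle, duplicates. Readout: TaqMan qRT-PCR of CDKN1A transcript, housekeeping-normalized (ACTB, GAPDH, POLR2A). Up/down curve fit relative to DMSO.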

Read-out in experiment [2]: Cyclin D1 (CCND1), CCND1 (gene 595)
Nature of the experiment: LTEA_HepaRG_CCND1: Life Technologies and Expression Analysis (LTEA) Assay for Cyclin D1 (CCND1) using HepaRG (AID 2283451).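 On AC50: differentiated human HepaRG liver cells in serum-free induction medium.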 The settings on record: mRNA level, 48 h; actives raise or lower the signal. A digest of the protocol:
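qRT-PCR (Fluidigm 96.96 array) read-out of transcript level, housekeeping-normalized (ACTB/GAPDH/POLR2A). HepaRG cells, 48 h chemical exposure, 8-point half-log series from 100 uM, 0.5% DMSO vehicle; gain or loss relative to DMSO baseline.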

Read-out in experiment [3]: catalase (CAT), CAT (gene 847)
Nature of the experiment: LTEA_HepaRG_CAT: Life Technologies and Expression Analysis (LTEA) Assay for catalase (CAT) using HepaRG (AID 2283452). The settings on record: mRNA level, 48 h; actives raise or lower the signal. Summed up:
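Expression of CAT was quantified by TaqMan qRT-PCR with ACTB/GAPDH/POLR2A normalization after 48 h chemical exposure of HepaRG. Eight-point half-log series, top 100 uM, in 0.5% DMSO; gain or loss fitted against vehicle.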

Read-out in experiment [4]: flavin-containing dimethylaniline monooxygenases 3 (FMO3), FMO3 (gene 2328)
Kind of experiment: LTEA_HepaRG_FMO3: Life Technologies and Expression Analysis (LTEA) Assay for flavin-containing dimethylaniline monooxygenases 3 (FMO3) using HepaRG (AID 2283453).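 On AC50: differentiated human HepaRG liver cells in serum-free induction medium.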 The settings on record: mRNA level, 48 h; actives raise or lower the signal. A digest of the protocol: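 Eight-point concentration-response in serum-free HepaRG cultures (top 100 uM, 0.5% DMSO, 48 h). Read-out: FMO3 mRNA level normalized to three endogenous control genes, fitted bidirectionally versus vehicle.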

Read-out in experiment [5]: Cytochrome P450 (CYP1A1), CYP1A1 (gene 1543)
Kind of experiment: LTEA_HepaRG_CYP1A1: Life Technologies and Expression Analysis (LTEA) Assay for Cytochrome P450 (CYP1A1) using HepaRG (AID 2283454). The settings on record: mRNA level, 48 h; actives raise or lower the signal. A digest of the protocol:
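qRT-PCR read-out: CYP1A1 transcript normalized to three housekeeping genes, fitted bidirectionally against 0.5% DMSO vehicle baseline. Human HepaRG cells, 48 h chemical exposure, 8-point half-log series topping at 100 uM.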

Read-out in experiment [6]: CFLAR gene, CFLAR (gene 8837)
Nature of the experiment: LTEA_HepaRG_CFLAR: Life Technologies and Expression Analysis (LTEA) Assay for CFLAR gene using HepaRG (AID 2283455). The following applies: mRNA level, 48 h; actives raise or lower the signal. A digest of the protocol:
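Transcript level by qRT-PCR (normalized to ACTB, GAPDH and POLR2A) after 48 h chemical exposure of HepaRG cells, top concentration 100 uM with half-log steps, 0.5% DMSO vehicle, duplicates; fitted bidirectionally against DMSO baseline.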

Read-out in experiment [7]: Forkhead box O1 (FOXO1), FOXO1 (gene 2308)
Nature of the experiment: LTEA_HepaRG_FOXO1: Life Technologies and Expression Analysis (LTEA) Assay for Forkhead box O1 (FOXO1) using HepaRG (AID 2283456). The following applies: mRNA level, 48 h; actives raise or lower the signal. Summed up: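 FOXO1 transcript quantified by qRT-PCR after 48 h chemical exposure (top 100 uM, half-log steps, 0.5% DMSO) of HepaRG cells, housekeeping-normalized (ACTB/GAPDH/POLR2A). Changes fitted in both directions relative to vehicle.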

Experiment [8] can be described thus: CEETOX_H295R_TESTO: CeeTox H295R High-throughput Steroidogenesis Assay for Testosterone (TESTO) (AID 2283457).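 Further: cells exposed to chemicals for 48 h before medium collection.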 The following applies: actives raise or lower the signal. Summed up:
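Readout: testosterone quantified by HPLC-MS/MS (C18, ESI positive) after MTBE liquid-liquid extraction of culture medium. Cells were H295R, 48 h chemical exposure per OECD 456 with modifications. Gain or loss of signal fitted relative to DMSO.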

Read-out in experiment [9]: growth arrest and DNA damage 45 (GADD45A), GADD45A (gene 1647)
Nature of the experiment: LTEA_HepaRG_GADD45A: Life Technologies and Expression Analysis (LTEA) Assay for growth arrest and DNA damage 45 (GADD45A) using HepaRG (AID 2283458). The following applies: mRNA level, 48 h; actives raise or lower the signal. Summed up:
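HepaRG, 48 h exposure, 8 conc. (top 100 uM, half-log steps), 0.5% DMSO vehicle, duplicates. Read-out: qRT-PCR mRNA level, housekeeping-normalized (ACTB/GAPDH/POLR2A). Curves fit bidirectionally vs DMSO baseline.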

Read-out in experiment [10]: ABC Transporter (ABCB1), ABCB1 (gene 5243)
Nature of the experiment: LTEA_HepaRG_ABCB1: Life Technologies and Expression Analysis (LTEA) Assay for ABC Transporter (ABCB1) using HepaRG (AID 2283460). The settings on record: mRNA level, 48 h; actives raise or lower the signal. A digest of the protocol:
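ABCB1 transcript level measured by TaqMan qRT-PCR against three housekeeping genes after 48 h chemical exposure of differentiated HepaRG cells. Top concentration 100 uM, half-log steps, eight points, 0.5% DMSO vehicle; bidirectional fit relative to DMSO.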

Read-out in experiment [11]: growth arrest and DNA damage 45 (GADD45B), GADD45B (gene 4616)
Kind of experiment: LTEA_HepaRG_GADD45B: Life Technologies and Expression Analysis (LTEA) Assay for growth arrest and DNA damage 45 (GADD45B) using HepaRG (AID 2283461). The settings on record: mRNA level, 48 h; actives raise or lower the signal. Summed up:
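qRT-PCR read-out (Fluidigm TaqMan, housekeeping-normalized) of mRNA change in human HepaRG cells after 48 h chemical exposure; 8-point curve, top 100 uM, half-log steps, 0.5% DMSO vehicle; gain or loss fitted relative to DMSO baseline.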

Read-out in experiment [12]: ABC Transporter (ABCC3), ABCC3 (gene 8714)
Nature of the experiment: LTEA_HepaRG_ABCC3: Life Technologies and Expression Analysis (LTEA) Assay for ABC Transporter (ABCC3) using HepaRG (AID 2283462). The settings on record: mRNA level, 48 h; actives raise or lower the signal. Summed up: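 qRT-PCR read-out of ABCC3 transcript, normalized to three housekeeping genes (ACTB, GAPDH, POLR2A), after 48 h chemical exposure of human HepaRG cells. Eight half-log concentrations, highest 100 uM, in 0.5% DMSO; gain or loss fitted relative to DMSO baseline.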

Read-out in experiment [13]: ABC Transporter (ABCB11), ABCB11 (gene 8647)
Nature of the experiment: LTEA_HepaRG_ABCB11: Life Technologies and Expression Analysis (LTEA) Assay for ABC Transporter (ABCB11) using HepaRG (AID 2283463). The settings on record: mRNA level, 48 h; actives raise or lower the signal. Summed up: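 ABCB11 transcript levels quantified by TaqMan qRT-PCR against three housekeeping genes after 48 h chemical exposure of HepaRG cultures. Concentrations up to 100 uM in half-log steps, 0.5% DMSO vehicle; both induction and suppression scored.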

Read-out in experiment [14]: ABC Transporter (ABCC2), ABCC2 (gene 1244)
Kind of experiment: LTEA_HepaRG_ABCC2: Life Technologies and Expression Analysis (LTEA) Assay for ABC Transporter (ABCC2) using HepaRG (AID 2283464). The settings on record: mRNA level, 48 h; actives raise or lower the signal. A digest of the protocol: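 qRT-PCR (TaqMan, Fluidigm array) read-out of ABCC2 mRNA, normalized to three housekeeping genes. Differentiated HepaRG cells were treated 48 h in serum-free induction medium with 8-point half-log series from 100 uM in 0.5% DMSO; curves fitted bidirectionally relative to DMSO.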

Read-out in experiment [15]: Broad substrate specificity ATP-binding cassette transporter ABCG2 (Homo sapiens) (UniProt Q9UNQ0)
Kind of experiment: LTEA_HepaRG_ABCG2: Life Technologies and Expression Analysis (LTEA) Assay for ABC Transporter (ABCG2) using HepaRG (AID 2283465). The following applies: mRNA level, 48 h; actives raise or lower the signal. A digest of the protocol: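 ABCG2 transcript was quantified by TaqMan qRT-PCR against three housekeeping genes in HepaRG cells. Cells were treated in duplicate for 48 h across an 8-point half-log series up to 100 uM, with 0.5% DMSO vehicle. Gain or loss versus DMSO was fit.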

Read-out in experiment [16]: Peroxisomal acyl-coenzyme A oxidase 1 (ACOX1) gene, ACOX1 (gene 51)
Nature of the experiment: LTEA_HepaRG_ACOX1: Life Technologies and Expression Analysis (LTEA) Assay for Peroxisomal acyl-coenzyme A oxidase 1 (ACOX1) gene using HepaRG (AID 2283467). The following applies: mRNA level, 48 h; actives raise or lower the signal. A digest of the protocol:
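ACOX1 transcript levels were quantified by TaqMan qRT-PCR against three housekeeping genes after 48 h chemical exposure of differentiated human HepaRG cells. Exposure used eight half-log steps topping at 100 uM, 0.5% DMSO vehicle, in duplicate. Bidirectional curve fits were made relative to DMSO.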

Read-out in experiment [17]: Alkaline Phosphatase, Placental (ALPP) gene, ALPP (gene 250)
Kind of experiment: LTEA_HepaRG_ALPP: Life Technologies and Expression Analysis (LTEA) Assay for Alkaline Phosphatase, Placental (ALPP) gene using HepaRG (AID 2283468). The following applies: mRNA level, 48 h; actives raise or lower the signal. Summed up: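 qRT-PCR readout of ALPP mRNA (Fluidigm TaqMan), normalized to ACTB/GAPDH/POLR2A, after 48 h chemical exposure of HepaRG cells; 8-point half-log series, top 100 uM, 0.5% DMSO vehicle. Bidirectional curve fit versus DMSO baseline.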

Read-out in experiment [18]: Bcl-2 (BAD) gene, BAD (gene 572)
Kind of experiment: LTEA_HepaRG_BAD: Life Technologies and Expression Analysis (LTEA) Assay for Bcl-2 (BAD) gene using HepaRG (AID 2283469). The settings on record: mRNA level, 48 h; actives raise or lower the signal. A digest of the protocol:
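Read-out: qRT-PCR of BAD mRNA, normalized to three housekeeping genes. Human HepaRG cultures got 48 h chemical exposure in 0.5% DMSO, duplicate eight-point half-log series topping at 100 uM. Gain or loss of signal fitted versus DMSO vehicle.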

Read-out in experiment [19]: Forkhead box O3 (FOXO3), FOXO3 (gene 2309)
Kind of experiment: LTEA_HepaRG_FOXO3: Life Technologies and Expression Analysis (LTEA) Assay for Forkhead box O3 (FOXO3) using HepaRG (AID 2283459). The following applies: mRNA level, 48 h; actives raise or lower the signal. Summed up: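 FOXO3 transcript measured by qRT-PCR (normalized to ACTB, GAPDH, POLR2A) after 48 h exposure of HepaRG cells in serum-free induction medium. Duplicates, eight half-log concentrations up to 100 uM, 0.5% DMSO; gain or loss fitted against DMSO.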

Read-out in experiment [20]: ATP-citrate lyase (ACLY), ACLY (gene 47)
Nature of the experiment: LTEA_HepaRG_ACLY: Life Technologies and Expression Analysis (LTEA) Assay for ATP-citrate lyase (ACLY) using HepaRG (AID 2283466). The settings on record: mRNA level, 48 h; actives raise or lower the signal. Summed up:
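ACLY mRNA quantified by qRT-PCR on Fluidigm arrays against three housekeeping genes, after 48 h chemical treatment of HepaRG cells (top concentration 100 uM, half-log steps, 0.5% DMSO vehicle). Up- or down-regulation fitted relative to DMSO.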

Here are results for two compounds from PubChem BioAssay (EPA / NIEHS).

Activity calls are given as the source filed them. How the source made its calls: active means hit-call score of the fitted dose curve at least 0.9, where 1 is the maximum; inactive means score below 0.9.

Sequence of Broad substrate specificity ATP-binding cassette transporter ABCG2 (Homo sapiens) (Q9UNQ0 whole entry, looked up): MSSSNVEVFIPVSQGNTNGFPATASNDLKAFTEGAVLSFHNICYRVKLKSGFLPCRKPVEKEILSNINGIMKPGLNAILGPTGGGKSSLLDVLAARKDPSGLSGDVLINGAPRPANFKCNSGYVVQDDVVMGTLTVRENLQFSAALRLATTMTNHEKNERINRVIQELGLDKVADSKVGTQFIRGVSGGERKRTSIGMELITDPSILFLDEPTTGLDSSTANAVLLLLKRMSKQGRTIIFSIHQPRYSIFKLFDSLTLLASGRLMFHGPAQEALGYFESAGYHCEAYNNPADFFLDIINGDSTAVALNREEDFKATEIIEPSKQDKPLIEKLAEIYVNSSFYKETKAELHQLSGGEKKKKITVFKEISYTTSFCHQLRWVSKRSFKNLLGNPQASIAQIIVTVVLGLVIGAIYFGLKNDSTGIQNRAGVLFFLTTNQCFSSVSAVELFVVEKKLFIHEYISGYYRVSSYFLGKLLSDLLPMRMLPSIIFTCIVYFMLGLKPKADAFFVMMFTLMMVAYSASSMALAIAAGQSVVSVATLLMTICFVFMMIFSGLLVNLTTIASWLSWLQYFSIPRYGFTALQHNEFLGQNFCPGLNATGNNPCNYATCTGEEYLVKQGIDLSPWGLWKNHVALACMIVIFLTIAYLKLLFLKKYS

The AC50 is the concentration at which the activity in the assay is half-maximal. With `O=c1c(-c2ccc(O)cc2)coc2cc(O)cc(O)c12`, the compound was called inactive in experiment [1], in experiment [2], in [3], in experiment [4], in [5] and in experiment [6]. Moreover, the outcome in experiment [7], in experiment [9], in experiment [10], in experiment [11], in [12] and in experiment [14] was inactive. The call in [15], in [16], in experiment [17] and in experiment [18] was inactive. Also, the AC50 in experiment [8] is 12.3 µM (active); in experiment [13], 9.92 µM (active).

Regarding `CC(=O)N1CCN(c2ccc(OC[C@H]3CO[C@](Cn4ccnc4)(c4ccc(Cl)cc4Cl)O3)cc2)CC1`, the AC50 in [1] was 12.3 µM (active); in [2] it was 91.1 µM (active); in [3], 13.1 µM (active); in experiment [4], 11.8 µM (active); in experiment [5], 0.698 µM (active); in [6] it was 74.2 µM (active). Also, the AC50 in experiment [7] was 33.4 µM (active); in experiment [9] it was 12.5 µM (active); in experiment [19], 77.6 µM (active); in experiment [14] it was 31.1 µM (active); in [15], 4.05 µM (active); in experiment [20], 1.23 µM (active). Moreover, the AC50 in [16] was 18.1 µM (active). The compound was called inactive in experiment [11] and in experiment [18].
